{"source": "PubChem BioAssay (EPA / NIEHS)", "note": "Activity calls are given as the source filed them. How the source made its calls: active means hit-call score of the fitted dose curve at least 0.9, where 1 is the maximum; inactive means score below 0.9.", "data": [{"read-out": "Monocyte Chemoattractant Protein-1 (MCP1), CCL2 (gene 6347)", "experiment": "BSK_hDFCGF_MCP1: BioMAP Diversity Plus: hDFCGF Assay for Monocyte Chemoattractant Protein-1 (MCP1) Biomarker Activity (AID 2284285)", "conditions": "primary human foreskin fibroblasts", "method": "BSK_hDFCGF is a cell-based, multiplexed-readout assay that uses foreskin fibroblast, a human skin primary cell, with measurements taken at 24 hours after chemical dosing in a 96-well plate.BSK_hDFCGF_MCP1 is an assay component measured in the BSK_hDFCGF assay. It measures MCP-1 antibody related to regulation of gene expression using ELISA technology.Data from the assay component BSK_hDFCGF_MCP1 was analyzed at the endpoint, BSK_hDFCGF_MCP1, in the positive analysis fitting direction relative to DMSO as the negative control and baseline of activity. Using a type of binding reporter, gain or loss-of-signal activity can be used to understand protein changes. To generalize the intended target to other relatable targets, this assay endpoint is annotated to the 'cytokine' intended target family, where the subfamily is 'chemotactic factor'.\nThe levels of cell surface (or secreted, indicated by the prefix \"s\") biomarker endpoints were measured by ELISA. Overt cytotoxicity to cells in confluent adherent cultures (all systems other than the BT system) was assessed by measuring total protein levels using sulforhodamine B (SRB) staining in parallel cultures at the time of biomarker measurements, indicated as SRB endpoints. For proliferation assays for adherent cell types, individual cell types are cultured at sub-confluence and relative cell numbers quantified by SRB staining at time points optimized for each system (48 h: 3C and CASM3C systems; 72 h: BT and HDF3CGF systems; 96 h: SAg system). SRB was performed by staining cells with 0.1% SRB after fixation with 10% TCA and reading wells at 560 nm.Viability and proliferation of PBMC (T cells) was quantified by Alamar Blue reduction for the SAg and BT systems. For PBMC viability (referred to as PBMC Cytotoxicity within the assay endpoint names), cells were plated (75,000/well in a 96-well plate) and then chemical samples added for 1 h before addition of activators, SEB and TSST-1 (20 ng/mL final concentration each). Cells were incubated for 90 h. Then, Alamar Blue (20 uL/well) (Invitrogen, Cat DAL1100) was added for 6 h, and the plates were read with a fluorescence microplate reader at 546/580 nm (excitation/emission). For PBMC proliferation, cells were plated and activated as above but incubated for only 16 h prior to addition of Alamar Blue. Plates were read after 6 h.", "values": [{"smiles": "CC(=O)OCCC(C)CC(C)(C)C", "note": "(configuration not stated)", "outcome": "inactive"}, {"smiles": "Nc1cc([N+](=O)[O-])ccc1O", "outcome": "inactive"}, {"smiles": "C[C@H]1C[C@@H]2[C@H]([C@@H](O)C[C@@]3(C)[C@H]2CC[C@]3(O)C(=O)CO)[C@@]2(C)C=CC(=O)C=C12", "outcome": "inactive"}, {"smiles": "CCC(=O)OCc1ccccc1", "outcome": "inactive"}, {"smiles": "OC[C@H]1O[C@H](O[C@]2(CCl)O[C@H](CCl)[C@@H](O)[C@@H]2O)[C@H](O)[C@@H](O)[C@H]1Cl", "outcome": "inactive"}, {"smiles": "OC1OC[C@@H](O)[C@H](O)[C@H]1O", "note": "(some centres not stated)", "outcome": "inactive"}, {"smiles": "CC[Si](OC(C)=O)(OC(C)=O)OC(C)=O", "outcome": "inactive"}, {"smiles": "Cc1cc(C2(c3cc(C)c(O)cc3C)OS(=O)(=O)c3ccccc32)c(C)cc1O", "outcome": "inactive"}, {"smiles": "COc1cc(C=O)ccc1OC(=O)C(C)C", "outcome": "inactive"}, {"smiles": "NCCNCCN", "outcome": "inactive"}, {"smiles": "C=CCOC(=O)CCC1CCCCC1", "outcome": "inactive"}, {"smiles": "CC(=O)[C@H]1CC[C@H]2[C@@H]3CC=C4C[C@@H](O)CC[C@]4(C)[C@H]3CC[C@]12C", "outcome": "inactive"}]}]}
